Laboratory results published in the supplement of paper PMC12024424.
Counter-ions that a name gives are not always drawn.

System: Staphylococcus aureus Sa2 (MRSA, cystic fibrosis isolate)
Experiment: growth reduction vs untreated control (viable cell count); higher = stronger antibacterial activity; extreme values may be limits of the assay
Conditions: 0.1 mM; 24 h
Description: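 Single-dose screen of the MedChem Express Drug Repurposing Library (0.1 mM, 1% DMSO) against planktonic MRSA S. aureus Sa2 (CF isolate) in TSB in 96-well plates, 37 °C aerobic, 24 h. Assays were run in triplicate and repeated twice.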

COCC[n+]1c2c(n(Cc3cnccn3)c1C)C(=O)c1ccccc1C2=O [Sepantronium (bromide)] and CC1(S(=O)(=O)O)CC(=O)c2ccccc2C1=O (stereo unspecified) [Menadione bisulfite (sodium)] are the same in growth reduction: 100% for the first, 100% for the second.

Compared with C#C[C@]1(O)CC[C@H]2[C@@H]3CCc4cc(OC)ccc4[C@H]3CC[C@@]21C [Mestranol], C#C[C@]1(OC(C)=O)CC[C@H]2[C@@H]3CCC4=C[C@@H](OC(C)=O)CC[C@@H]4[C@H]3CC[C@@]21C [Ethynodiol diacetate] is higher in growth reduction: 93% for the first, 94% for the second.

First: CC/C(=C(\c1ccccc1)c1ccc(OCCN(C)C)cc1)c1ccccc1 [Tamoxifen]
Second: O=C(O)c1ccc(-n2nc(-c3ccccc3O)nc2-c2ccccc2O)cc1 [Deferasirox]
The growth reduction of the first is higher: 100% for the first, 99% for the second.

CN[C@H]1CC[C@@H](c2ccc(Cl)c(Cl)c2)c2ccccc21 [Sertraline (hydrochloride)] and Cc1ccc(Sc2ccccc2N2CCNCC2)c(C)c1 [Vortioxetine] are the same in growth reduction: 100% for the first, 100% for the second.

CCCCCCCOc1ccc(CCC(N)(CO)CO)cc1C(F)(F)F [Amiselimod (hydrochloride)] and CCCCCCCCc1ccc(CCC(N)(CO)CO)cc1 [Fingolimod] are the same in growth reduction: 100% for the first, 100% for the second.

C=C(C)[C@@H]1CC[C@]2(C(=O)O)CC[C@]3(C)[C@H](CC[C@@H]4[C@@]5(C)CC[C@H](OC(=O)CC(C)(C)C(=O)O)C(C)(C)[C@@H]5CC[C@]43C)[C@@H]12 [Bevirimat] and CC(C)COc1ccc(CNC(=O)N(Cc2ccc(F)cc2)C2CCN(C)CC2)cc1 [Pimavanserin tartrate] are the same in growth reduction: 100% for the first, 100% for the second.

Cc1ccc(-n2[nH]c(C)c(N=Nc3cccc(-c4cccc(C(=O)O)c4)c3O)c2=O)cc1C [Eltrombopag (Olamine)] and CC(C)(C)c1cc(-c2cc(-c3ccc(C(=O)O)cc3)ccc2OCCO)ccc1N1CCCC1 [Trifarotene] are the same in growth reduction: 100% for the first, 100% for the second.

First: CCCCOc1nc(N)c2c(n1)N(Cc1cccc(CN3CCCC3)c1)CC(=O)N2 [Vesatolimod]
Second: C1=N/C2=N/c3ccc(OCCN4CCCC4)c(c3)COC/C=C/COCc3cccc(c3)C(=C1)N2 [Pacritinib]
The growth reduction of the first is lower: 98% for the first, 100% for the second.

O=C(NC1CCN(CCCCC2(C(=O)NCC(F)(F)F)c3ccccc3-c3ccccc32)CC1)c1ccccc1-c1ccc(C(F)(F)F)cc1 [Lomitapide] and CCOc1nc2cccc(C(=O)OC(C)OC(=O)OC3CCCCC3)c2n1Cc1ccc(-c2ccccc2-c2nn[nH]n2)cc1 (stereo unspecified) [Candesartan Cilexetil] are the same in growth reduction: 100% for the first, 100% for the second.

COc1cc(NCc2ccc3nc(N)nc(N)c3c2C)cc(OC)c1OC [Trimetrexate] and C=CC(=O)Nc1cc(Nc2nccc(-c3cn(C4CC4)c4ccccc34)n2)c(OC)cc1N(C)CCN(C)C [Almonertinib] are the same in growth reduction: 100% for the first, 100% for the second.

CC(C)/N=c1\cc2n(-c3ccc(Cl)cc3)c3ccccc3nc-2cc1Nc1ccc(Cl)cc1 [Clofazimine] and Cc1cc(C)cc([C@@H]2CCCN2Cc2ccc(Oc3ccc(C(N)=O)cc3F)cc2)c1 [Aticaprant] are the same in growth reduction: 100% for the first, 100% for the second.

Going from Cc1ccc([C@@H]2O[C@H](CO)[C@@H](O)[C@H](O)[C@H]2O)cc1Cc1ccc(-c2ccc(F)cc2)s1 [Canagliflozin] to NC(=O)c1cccc2cn(-c3ccc([C@@H]4CCCNC4)cc3)nc12 [Niraparib (tosylate)], the growth reduction falls from 100% to 99%.

C[C@@H](OC[C@@]1(c2ccccc2)CC[C@]2(CCC(=O)N2)CN1)c1cc(C(F)(F)F)cc(C(F)(F)F)c1 [Rolapitant] and CCCCCc1ccc(C=CC(=O)Nc2ccccc2C(=O)O)cc1 [N-(p-amylcinnamoyl) Anthranilic Acid] are the same in growth reduction: 100% for the first, 100% for the second.

O=C(O)CNC(=O)c1nc(Cl)c2ccccc2c1O and COC(=O)C1=C(C)NC(C)=C(C(=O)OC(C)C)C1c1cccc2nonc12 (stereo unspecified) [Isradipine] are the same in growth reduction: 100% for the first, 100% for the second.

First: CCCCc1oc2ccc(NS(C)(=O)=O)cc2c1C(=O)c1ccc(OCCCN(CCCC)CCCC)cc1 [Dronedarone]
Second: CCCCN(CCCC)C(=O)CN1C[C@H](c2ccc3c(c2)OCO3)[C@@H](C(=O)O)[C@@H]1c1ccc(OC)cc1 [Atrasentan (hydrochloride)]
The growth reduction of the first is higher: 100% for the first, 98% for the second.

CCOC(=O)N1CCC(=C2c3ccc(Cl)cc3CCc3cccnc32)CC1 [Loratadine] was tested, and the growth reduction was 100%.
